Test systems include PLK3; PLK4; PRKCD; PRKCE; PRKCH; PRKCI; PRKCQ; PRKD1; PRKD2; PRKD3.
What all share (details): Compound Concentration (nM):1000
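Also: KINOMEscan scanMAX binding as percent activity remaining versus control; lower means stronger binding.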

On to `COc1cc(C=NNc2ncnc3c2cnn3-c2ccccc2)ccc1O` [GW513184X], for which the “Percent Control” value in the experiment with PLK3 is on record as 71%; in the experiment with PLK4 it was 77%; with PRKCD, 100%; with PRKCE, 88%; in the experiment on PRKCH, 100%; in the experiment on PRKCI, 100%. The “Percent Control” value is 86% with PRKCQ, 100% in the experiment with PRKD1, 100% in the experiment on PRKD2 and 100% with PRKD3.
As for `CN(C)CCNC(=O)Nc1ccc(N(C)c2ccnc(Nc3ccc(CS(C)(=O)=O)cc3)n2)cc1.Cl` [GW830900A], the “Percent Control” value with PLK3 is listed as 90%; in the experiment with PLK4 it was 24%; in the experiment on PRKCD, 100%; with PRKCE it was 100%; in the experiment on PRKCH, 100%; in the experiment with PRKCI it was 85%. For the same molecule, the “Percent Control” value in the experiment with PRKCQ, in the experiment on PRKD1, in the experiment with PRKD2 and with PRKD3 was 100% throughout.
For the molecule `Cl.O=C(O[C@H]1CN[C@H](C#Cc2cc3ncnc(Nc4ccc5c(cnn5Cc5ccccc5)c4)c3s2)C1)N1CCOCC1` [GSK200398A], the “Percent Control” value came to 91% in the experiment on PLK3; 69% in the experiment with PLK4; 100% in the experiment with PRKCD; 88% in the experiment on PRKCE; 100% in the experiment with PRKCH; 100% with PRKCI. Besides, the “Percent Control” value with PRKCQ was 64%; in the experiment on PRKD1, 100%; in the experiment on PRKD2 it was 93%; with PRKD3 it was 100%.
As for `CC(C)COC(=O)c1ccc2c(c1)/C(=C/Nc1ccc(S(N)(=O)=O)cc1)C(=O)N2` [GW416981X], the “Percent Control” value worked out at 83% in the experiment on PLK3; 64% in the experiment with PLK4; 100% in the experiment with PRKCD; 100% in the experiment with PRKCE; 100% in the experiment with PRKCH; 100% in the experiment with PRKCI. Besides, the “Percent Control” value was 100% in the experiment with PRKCQ, 100% in the experiment on PRKD1, 100% in the experiment with PRKD2 and 61% in the experiment with PRKD3.
`CC1=C(C(=O)Nc2ccc3[nH]ncc3c2)C(c2ccc3ccccc3c2)CC(=O)N1` (stereo not drawn) [GSK270822A]: the “Percent Control” value turned out to be 82% in the experiment with PLK3; 88% in the experiment with PLK4; 100% with PRKCD; 100% in the experiment with PRKCE; 100% in the experiment on PRKCH; 80% with PRKCI. Moreover, the “Percent Control” value in the experiment on PRKCQ was 82%; in the experiment on PRKD1 it was 100%; with PRKD2 it was 100%; in the experiment with PRKD3, 22%.
In the case of `COc1ccccc1-c1cc(/C=C2\C(=O)Nc3ncc(Br)cc32)cc(Br)c1O` [GW442130X], the “Percent Control” value with PLK3 is given as 89%; in the experiment with PLK4, 80%; in the experiment on PRKCD it was 100%; in the experiment with PRKCE it was 100%; with PRKCH it was 86%; with PRKCI it was 100%. Also, the “Percent Control” value with PRKCQ is 100%; in the experiment on PRKD1 it was 83%; in the experiment with PRKD2, 100%; in the experiment with PRKD3, 100%.
`Nc1ncnc2occ(-c3ccc(NC(=O)Nc4cc(C(F)(F)F)ccc4F)cc3)c12` [GW770249X]: the “Percent Control” value is recorded as 16% with PLK3; 80% in the experiment with PLK4; 76% in the experiment on PRKCD; 94% in the experiment on PRKCE; 100% in the experiment on PRKCH; 100% in the experiment with PRKCI. Further, the “Percent Control” value with PRKCQ is 100%; with PRKD1, 100%; in the experiment with PRKD2, 100%; in the experiment on PRKD3, 85%.
Turning to `NS(=O)(=O)c1ccc(N/N=C2\C(=O)Nc3ccc(C(=O)NCCc4c[nH]cn4)cc32)cc1` [GW300660X], the “Percent Control” value stood at 76% in the experiment on PLK3; 81% in the experiment with PLK4; 100% with PRKCD; 98% in the experiment with PRKCE; 100% with PRKCH; 90% in the experiment on PRKCI. Further, the “Percent Control” value in the experiment on PRKCQ was 100%; in the experiment on PRKD1 it was 100%; with PRKD2, 100%; in the experiment with PRKD3 it was 85%.
Regarding `NS(=O)(=O)c1ccc(N/N=C2\C(=O)Nc3ccc(-c4cnco4)cc32)cc1` [GW276655], the “Percent Control” value with PLK3 is 76%; in the experiment on PLK4, 60%; with PRKCD, 75%; with PRKCE it was 100%; with PRKCH it was 100%; in the experiment with PRKCI, 54%. Also, the “Percent Control” value in the experiment on PRKCQ was 81%; in the experiment with PRKD1 it was 100%; with PRKD2, 94%; in the experiment with PRKD3, 100%.

The values above are taken from publication PMC7826789 (International Journal of Molecular Sciences, 2021).
